Screening results as filed in PubChem.
Rows were chosen to be rich in hits. Some 8% of all compounds tested hit in one or more screens of this group.
HT1080 IDH1KD tx: toxicity to HT-1080 IDH1 knockdown cells (counter line). HT-1080 IDH1 knockdown viability, ATP luminescence, 48 h. Potency, µM (highest dose often 46.1 µM), without a hit: top-dose activity, negative = toxicity, hits mostly cytotoxic. 360,000 tested, 2% active. AID 686971;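 note: 0% = DMSO wells and -100% = cell-free medium wells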
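Knockdown cells (IDH1KD HT-1080) received compounds 2 h after plating at 750 cells/well and were kept 48 h at 37 °C in 5% FBS RPMI. A CellTiter-Glo luminescence read gave % activity for curve fitting.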
KB-3-1 tox: kills parental KB-3-1 adenocarcinoma cells. 400,000 tested, 1.4% active. KB-3-1 viability, CellTiter-Glo ATP luminescence, 72 h. Potency, µM (titrated, usually from 46.1 µM), hits mostly cytotoxic; note: % is set by controls: 0 for no effect and ±100 for the full control effect; nearly all actives have a fitted effect of over 60% in size
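72 h, 37 °C compound treatment of KB-3-1 parental cells; CellTiter-Glo added, 10 min, luminescence read. Data corrected against DMSO-only plates and normalized before curve fitting.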
KB-V1 cytotox: KB-V1 MDR subline cytotoxicity; KB-V1 MDR cells viability, CellTiter-Glo, 72 h; Potency, µM (highest dose often 46.1 µM), actives largely listed as cytotoxic; 400,000 tested, 3.4% active; AID 1347076; note: % is set by controls: 0 for no effect and ±100 for the full control effect; nearly all actives have a fitted effect of over 60% in size
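Cytotoxicity toward P-gp-expressing KB-V1 cells was determined as loss of CellTiter-Glo luminescence after 72 h at 37 degrees C. Compounds were tested in quantitative HTS format across a concentration range, with curves fitted to normalized data.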
HT1080NT lethal: kills 2HG-producing HT-1080-NT fibrosarcoma cells. HT-1080-NT fibrosarcoma viability, CellTiter-Glo ATP luminescence, 48 h. Potency, µM (top dose mostly 46.1 µM), for inactives: at the top dose activity, negative = less viability, usual class: cytotoxic. 360,000 tested, 1.6% active;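 note: NT is the 2HG producing partner of a matched IDH1 knockdown line; 0% = DMSO-treated cells and -100% = media-only wells without cells; nearly all actives have a fitted effect of over 55% in size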
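750 cells/well, RPMI + 5% FBS; 2 h settle, compound pin-transfer, 48 h at 37 degrees C. CellTiter-Glo 10 min RT, luminescence. Normalized to DMSO and media-only wells.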
SW480 rereplic: DNA re-replication induction in SW480 cells | SW480 DNA re-replication, Hoechst DNA content imaging, 48 h | Potency, µM (doses to about 46.1 µM), for the others: top-dose re-replication activation, most hits filed as activators | 340,000 tested, 1.8% active | AID 624297; note: % of control where 0% means no effect; nearly all actives have a fitted effect of over 55% in size
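Cells (250 per well) received 23 nL compound or DMSO by pin tool and were kept 48 hr at 37 C, 5% CO2. Nuclei were then stained with Hoechst for 40 min and scanned for DNA content.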
MCF10A rerep: inducers of DNA re-replication in MCF 10A breast cells; MCF 10A DNA re-replication, Hoechst nuclear intensity, 48 h; Potency, µM (titrated, usually from 46.1 µM), for the others: at the highest dose activity, positive = re-replication, usual class: activators; 350,000 tested, 2.9% active; AID 624296; note: % of control where 0% means no effect; nearly all actives have a fitted effect of over 50% in size
* hit, by the source's call; i = inactive; ? = inconclusive; . = no result given. Calls come from the whole dose curve; as a rule, active = well fitted curve in the direction sought with a large enough effect; inconclusive = small, poorly fitted or top-dose-only effect, or another doubt; inactive = no such curve, though single readings can be large; an effect the other way counts as inactive or inconclusive. Potency is the fitted concentration of half-maximal effect.

SMILES	HT1080 IDH1KD tx	KB-3-1 tox	KB-V1 cytotox	HT1080NT lethal	SW480 rereplic	MCF10A rerep
Brc1ccc(CSc2ccc3nnc(-c4cccnc4)n3n2)cc1	?	i	9.2µM*	?	-3%	?
C/C(=N\NC(=O)c1cccc(F)c1)c1ccc(Br)s1	5.6µM*	i	?	11µM*	9.2µM*	?
C[C@@H](c1ccccc1)N1C[C@H](COCc2ccccc2)Oc2cc(N3CC[C@@H](N(C)C)C3)ccc2S1(=O)=O	?	i	?	?	.	.
CC1CCN(CCc2nc3cc(NC(=O)COc4ccc([N+](=O)[O-])cc4)ccc3n2C)CC1	?	?	i	-7%	21µM*	?
COc1cc(-c2nc3ccc(C)cn3c2NCc2ccccc2)ccc1SC1CCCCC1	?	i	?	?	?	18µM*
O=C(C=Cc1ccco1)c1ccco1	10%	i	?	9%	-4%	6%
CN(Cc1ccccc1)C(=O)c1[nH]cnc1C(=O)N[C@@H](Cc1ccccc1)C(=O)OC(C)(C)C	6%	i	i	4%	-12%	9%
COc1cc(-c2cc(OC)c(O)c(OC)c2)cc(OC)c1O	?	?	?	-16%	23µM*	?
Cn1c(SCc2ccon2)nc2ccccc2c1=O	-1%	i	i	10%	15µM*	8.2µM*
CN1CCN(C(=O)c2ccc(-c3ccccc3)cc2)CC1	12%	i	i	10%	5%	1%
COc1ccc(OCC(=O)N2CCN(c3nnc(-c4ccccc4)c4ccccc34)CC2)cc1	-4%	23µM*	2.6µM*	-26%	7%	8%
O=C(/C=C/c1cccc([N+](=O)[O-])c1)NC1CC2CCC1C2 (stereo unspecified)	-2%	i	?	-3%	0%	17%
O=C(N/N=C/c1ccc2ccccc2c1)c1ccc(COc2ccc3c(c2)CCC3)o1	?	i	i	?	16%	?
Nc1cccc2[nH]c(=O)c3ccccc3c12	-20%	?	i	-6%	15%	4%
O=C(CSc1nc(C2CCCCC2)n(-c2ccccc2)n1)NCC(F)(F)F	5%	i	8.2µM*	3%	6%	18%
CCCC(=O)N1CCN(c2ccc(NC(=O)c3cc4ccccc4o3)cc2Cl)CC1	21µM*	?	?	18µM*	2%	6.5µM*
O=C(CN1C(=O)NC2(CCc3ccccc32)C1=O)c1ccccc1 (stereo unspecified)	14%	i	i	0%	1%	6%
COc1ccc(CCC(=O)Nc2ncc(C)s2)cc1OC	7%	?	i	4%	?	12%
CN1CCC(N(C)S(=O)(=O)c2ccc(NC(=O)COc3ccc(Br)cc3Cl)cc2)CC1	18µM*	?	?	16µM*	-30%	?
Cc1cccc(NC(=S)NC(=O)c2cccs2)n1	5.6µM*	i	?	1.3µM*	2.9µM*	1%
CCCC(C)c1nc(C(N)=O)c2[nH]c(=O)n(-c3ccc(OC)c(OC)c3)c2n1 (stereo unspecified)	-3%	i	5.8µM*	12%	-40%	0%
CCN(CC)CCNc1nc2nonc2nc1NCCN(CC)CC	1%	i	i	-16%	?	19%
COc1ccc(CNc2nc(SCC(=O)NCc3ccco3)nc3ccccc23)cc1	?	i	6.5µM*	5%	-1%	20%
COc1ccc(Cl)cc1NC(=O)N1CCN(c2ccccc2OC)CC1	-13%	i	i	-5%	17%	-2%
CCC(C)NCCOCCOc1ccccc1-c1ccccc1 (stereo unspecified)	?	i	i	?	?	18%
SMILES	HT1080 IDH1KD tx	KB-3-1 tox	KB-V1 cytotox	HT1080NT lethal	SW480 rereplic	MCF10A rerep
CCN(c1cccc(C)c1)S(=O)(=O)c1c(C)[nH]c(=O)[nH]c1=O	-8%	i	i	5%	1%	19%
CCC1Cc2[nH]c(=S)[nH]c(=O)c2C(c2ccc(Cl)cc2)O1 (stereo unspecified)	11%	i	i	11%	.	.
COc1cc(OC)c(NC2=CC(=O)C(=O)c3ccccc32)cc1Cl	8.2µM*	4.6µM*	4.1µM*	21µM*	?	17%
C=CCc1ccc(OCCCCNC2CCCC2)c(OC)c1	-25%	i	i	-11%	?	?
Cc1ccc(Nc2c(-c3ccccn3)nc3cccc(C)n23)cc1	7.3µM*	5.2µM*	6.5µM*	12µM*	1%	?
CC1(C)Oc2ccc3ccc(=O)oc3c2/C(=C/Nc2cccc(O)c2)C1=O	?	i	?	?	?	12µM*
Cc1ccccc1Nc1nc(N)nc(COC(=O)c2nn(C)c(=O)c3ccccc23)n1	6%	i	i	2%	.	.
COc1ccc(CNC(=O)CC2N=C3c4ccccc4N=C(SCC(=O)Nc4ccc(N(C)C)cc4)N3C2=O)cc1 (stereo unspecified)	.	i	i	.	.	.
CCN(C(=O)c1cc2c(=O)n3ccccc3nc2n1CCCOC)C1CCCCC1	-4%	i	i	0%	13%	?
COc1ccccc1CNC(=O)COc1ccc([N+](=O)[O-])cc1	-9%	i	i	-9%	3%	1%
COc1ccc(C(=O)CC(=O)c2ccccc2)cc1	-17%	i	?	-12%	2.9µM*	2%
CCc1ccc(-c2cc(C)no2)cc1S(=O)(=O)NCCCN1CCN(c2ccccc2)CC1	?	?	i	18µM*	?	?
NC(COCc1ccccc1)c1csc(Nc2cc(Oc3ccccc3)ncn2)n1 (stereo unspecified)	?	i	?	23µM*	.	.
CC1CCCN(c2ccc(/C=C(\C#N)c3nn(-c4ccccc4)c(N)c3C#N)cc2[N+](=O)[O-])C1 (stereo unspecified)	-6%	i	i	-2%	-3%	-6%
C=C(C)Cn1c2ccc(NC(=O)NCCc3cccs3)cc2c(=O)n1C	5%	i	i	5%	.	.
Cc1cccc2cc(CN(Cc3ccco3)C(=O)c3cccs3)c(=O)[nH]c12	2%	?	i	0%	-1%	5%
CCOC(=O)C(C)Oc1cccc2c(=O)n(CC(=O)NCc3ccc4c(c3)OCO4)ccc12 (stereo unspecified)	?	6.5µM*	7.3µM*	?	4.1µM*	6.5µM*
COC(=O)c1ccc(NC(=O)c2ccc(CN3CCOCC3)cc2)cc1	?	i	2.6µM*	?	-9%	?
COc1cc(CNCc2cccc3ccccc23)cc(OC)c1	-7%	i	i	-11%	0%	9%
